SMN2 splice enh – enhancers of SMN2 splice variant expression; AID 1458; actives 2.8% (n = 210,000); Potency, µM (titrated, usually from 46.1 µM), inactives show at the highest dose activity change, positive = activation, actives largely listed as activators; HEK293 SMN2-luciferase splicing reporter, luminescence, 30-36 h; also: % of control where 0% means no effect; nearly all actives have a fitted effect of over 55% in size
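HEK293 cells carry an SMN2 […]–luciferase reporter in which exon 7 inclusion puts luciferase in frame. Cells were plated 10-12 h before compound addition, then incubated 30-36 h at 37C. ONE-Glo luminescence was read; sodium butyrate at 4.5 mM final served as control.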
KinaseGlo FLuc – Kinase-Glo luciferase inhibition (counter-screen) | Q27757 | Kinase-Glo luciferase, ATP luminescence, 8 min | Potency, µM (series often up to 38.3 µM), for inactives: top-dose activity change, negative = inhibition, usual class: inhibitors | actives 0.28% (n = 200,000) | AID 1379; also: % is scaled to controls: 0 for no effect and ±100 for the full control effect; nearly all actives have a fitted effect of over 60% in size
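Light output from Kinase-Glo luciferase with luciferin and 10 uM ATP in 50 mM imidazole pH 7.2, KCl, MgCl2, Tween 20, BSA; compound pin-delivered, 8-min ambient incubation, then luminescence read.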
NPC1 prom act – activators of NPC1 promoter | Huh7 NPC1 promoter luciferase reporter, 24 h | Potency, µM (titrated, usually from 9.22 µM), inactives show at the top dose activation, most hits filed as activators | actives 2.4% (n = 320,000) | AID 485313; also: % of control where 0% means no effect; nearly all actives have a fitted effect of over 60% in size
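In 1536-well qHTS, Huh7 cells harboring an NPC1 promoter–luciferase construct received compound for 24 h; activation was quantified by luminescence following luciferase reagent addition.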
FLuc counter – inhibits or activates purified firefly luciferase, miR-21 counter-screen. P08659. purified FLuc, Km substrates, luminescence inhibition. Potency, µM (doses to about 57.5 µM), for the others: top-dose activity change, negative = inhibition, actives largely listed as inhibitors. actives 6.9% (n = 360,000). AID 588342;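 also: plate controls were vehicle for no effect and reference inhibitor for full effect; nearly all actives have a fitted effect of over 55% in size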
Target sequence (P08659 whole entry, looked up): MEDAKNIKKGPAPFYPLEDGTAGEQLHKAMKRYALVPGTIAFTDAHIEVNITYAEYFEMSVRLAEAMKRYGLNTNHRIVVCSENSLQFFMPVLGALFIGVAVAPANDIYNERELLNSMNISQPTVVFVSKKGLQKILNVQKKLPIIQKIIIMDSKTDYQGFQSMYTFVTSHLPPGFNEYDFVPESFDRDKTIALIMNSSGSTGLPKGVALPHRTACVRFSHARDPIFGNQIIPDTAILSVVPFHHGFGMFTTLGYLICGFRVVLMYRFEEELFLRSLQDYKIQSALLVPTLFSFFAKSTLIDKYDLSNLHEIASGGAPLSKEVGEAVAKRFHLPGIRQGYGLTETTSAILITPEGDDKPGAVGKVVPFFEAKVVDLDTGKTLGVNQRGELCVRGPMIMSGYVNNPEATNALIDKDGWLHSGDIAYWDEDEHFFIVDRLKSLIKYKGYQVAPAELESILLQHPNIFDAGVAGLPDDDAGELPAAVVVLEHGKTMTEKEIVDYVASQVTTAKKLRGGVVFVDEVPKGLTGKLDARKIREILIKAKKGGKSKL
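Purified P. pyralis luciferase, 10 nM final, with Km-level 10 uM D-luciferin and 10 uM ATP in 50 mM Tris acetate pH 7.5, 10 mM Mg acetate, 0.01% Tween-20, 0.05% BSA; 6-point qHTS titration about 60 µM downward; luminescence read.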
ELG1 genotox – induces genotoxicity in HEK293T cells with luciferase-tagged ELG1. HEK293T ELG1-luciferase reporter, luminescence, 16 h. Potency, µM (doses to about 46 µM), inactives show top-dose activity change, positive = activation, hits mostly activators. actives 1.3% (n = 330,000); also: % of control where 0% means no effect; nearly all actives have a fitted effect of over 60% in size
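Cells (2,000/well) expressing the ELG1-luciferase fusion are dosed by pin tool and kept 16 hr at 37 °C, 5% CO2. Signal comes from ONE-Glo luciferase reagent after 30 min at room temperature.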
Rab9 prom act – Rab9 promoter activation | actives 2.8% (n = 320,000) | AID 485297 | Huh7 Rab9 promoter-luciferase reporter, luminescence, 24 h | Potency, µM (top dose mostly 9.22 µM), without a hit: at the top dose activation, negative = inhibition, usual class: activators; also: % of control where 0% means no effect; nearly all actives have a fitted effect of over 60% in size
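Measured in stably transfected Huh7 cells bearing a Rab9 promoter–luciferase construct: 24 h compound treatment at 37 °C, followed by luminescence detection.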
Active calls of the source: *; ? = inconclusive; / = not tested or not shown; [ ] = dose if it differs, or a comment. Rows were chosen to be rich in hits. Some 7.5% of all compounds tested hit in one or more screens of this group. Calls follow the shape of the dose curve; as a rule, active = well fitted curve in the direction sought with a large enough effect; inconclusive = small, poorly fitted or top-dose-only effect, or another doubt; inactive = no such curve, though single readings can be large; an effect the other way counts as inactive or inconclusive. Potency is read from the fitted curve at half-maximal effect.

SMILES	SMN2 splice enh	KinaseGlo FLuc	NPC1 prom act	FLuc counter	ELG1 genotox	Rab9 prom act
CCN(CC(=O)Nc1ccc(OC)cc1)CC(=O)Nc1sc2c(c1C(=O)OC)CCCC2	/	/	-2.9%	/	-3.0%	0.5%
CCOc1ccc(-c2noc(-c3ccncc3)n2)cc1OCC	13.6%	-2.6%	-1.3%	1.6%	16.6%	0.6%
O=C(NCC1COc2ccccc2O1)c1ccc(Cl)cc1 (stereo not given)	14.1µM*	-1.2%	3.55µM*	7.57µM*	11.6µM*	2.51µM*
FC(F)Oc1ccccc1/C=N/n1cnc2ccccc21	?	3.1%	1.1%	23.9µM*	10.8%	25.2%
Cn1c(=O)cc(OCCCC(=O)Nc2ccccn2)c2ccccc21	21.0%	-4.3%	-4.6%	1.8%	20.6µM*	-6.7%
Cn1c(CCNC(=O)c2ccco2)nc2cc(NC(=O)c3ccco3)ccc21	11.2µM*	-3.9%	?	23.9µM*	?	?
O=C(/C=C/c1ccccc1)CC(=O)c1ccccc1O	/	/	25.7%	15.1µM*	?	?
CCOc1ccc(Nc2oc(-c3ccc(COc4ccc(OC)cc4)o3)nc2C#N)cc1	/	/	/	-6.2%	/	/
CC1CC(C)CN(S(=O)(=O)c2ccc(C(=O)N(C)Cc3ccccc3)cc2)C1 (stereo not given)	/	/	/	/	-4.4%	/
Oc1ccc(C23CC4CC(CC(C4)C2)C3)cc1O	/	/	2.3%	15.1µM*	2.2%	4.9%
CC(=O)Nc1ccc(S(=O)(=O)N2CCSc3ccccc32)cc1	/	/	/	/	1.4%	/
S=c1[nH]c(-c2ccccc2)cn1/N=C/c1cccs1	/	/	1.41µM*	-14.7%	-0.6%	?
COc1ccc(C(=O)NC(=S)NNC(=O)c2ccccc2O)cc1	/	/	1.5%	21.3µM*	14.7%	-0.1%
Cc1ccc2cccc(OCC(=O)Nc3ccc4c(c3)OCO4)c2n1	-16.7%	-2.3%	6.4%	-19.2%	-7.4%	-2.9%
Cc1ccc(-c2nc(-c3ccccn3)no2)cc1[N+](=O)[O-]	/	/	0.316µM*	1.51µM*	2.06µM*	0.316µM*
Cc1ccc2cc(C3CC(c4ccco4)=NN3S(=O)(=O)c3ccccc3)c(Cl)nc2c1 (stereo not given)	31.6µM*	1.1%	-3.0%	2.9%	-2.4%	-3.9%
CC1CCN(c2ccc(-c3cccs3)nn2)CC1	/	/	?	0.0757µM*	0.231µM*	1.41µM*
C[C@]12c3[nH]c4cc(-c5ccco5)ccc4c3CCN1C(=O)[C@@H](CC(=O)NCc1ccco1)C[C@@H]2C(=O)N1CCCCC1	/	/	/	/	-5.1%	/
CC1=Nc2nc(N3CCCCC3)c(C#N)c3c4c(nc(c23)N1)N(c1ccc(C(C)C)cc1)C(=O)C4	?	-7.2%	-2.5%	4.1%	?	-3.5%
O=C(NCc1nc2ccccc2[nH]1)c1ccco1	6.3%	0.9%	2.2%	0.9%	19.5%	4.6%
COc1ccc(OCc2cc(C(=O)N3CCC(c4ccccc4)CC3)no2)c(Cl)c1	/	/	?	23.9µM*	16.3%	2.82µM*
O=C(N/N=C/c1ccco1)c1ccc(Br)o1	3.5%	-6.8%	-3.0%	-11.1%	2.8%	-2.0%
O=C(/C=C/NNC(=O)c1ccccc1)c1ccc(Br)cc1	4.1%	1.3%	7.1%	26.9µM*	?	-0.1%
CC1CCCN(C(=O)C2CCN(S(=O)(=O)c3ccc4c(c3)CC(C)N4C(=O)C3CC3)CC2)C1 (stereo not given)	/	/	-5.9%	-0.8%	0.8%[9.26 µM]	-8.1%
O=C1/C(=C/c2cccnc2)Sc2ccccc21	-1.6%	-13.3%	-1.8%	9.53µM*	5.0%	-4.2%
SMILES	SMN2 splice enh	KinaseGlo FLuc	NPC1 prom act	FLuc counter	ELG1 genotox	Rab9 prom act
O=C(c1cnn(-c2ccccc2)c1)c1ccccc1O	?	-13.9%	?	2.39µM*	?	3.16µM*
COc1nc(N)nc(N)c1NS(=O)(=O)c1ccc(C)cc1	/	/	1.2%	2.1%	0.3%	-3.0%
COC(CNC(=O)c1cccc2c1C(=O)N(Cc1cccnc1)C2)OC	0.0%	-4.0%	-3.8%	0.1%	0.0%	-5.5%
CC1(C)SC(=S)N(NC(=O)Nc2ccccc2)C1N(O)C(=O)Nc1ccccc1 (stereo not given)	0.0%	-2.3%	0.4%	-0.1%	-0.9%	9.4%
CCOC(=O)c1c(-c2ccccc2)oc2ccc(OCc3ccc(C)cc3)cc12	-4.1%	/	/	-2.9%	/	/
Cc1cc(NC(=O)c2ccc(NC(=O)CCS(=O)(=O)c3cccs3)cc2)ccc1Br	15.8µM*	/	/	-1.9%	/	/
COC(=O)C1CN(C(=O)COc2ccc(Cl)cc2Cl)c2ccccc2O1 (stereo not given)	/	/	0.8%	19µM*	2.9%	1.4%
Cc1ccc(-c2nn(-c3ccccc3)cc2/C=C/C(=O)OCC(=O)NC2CC2)o1	9.2%	-1.2%	-5.7%	-11.4%	-1.6%	2.2%
Cn1nnc2cc(C(=O)Nc3ccc(Cl)cc3)ccc21	18.2%	2.7%	?	-13.5%	?	3.55µM*
Cc1ccc(C2=N/C(=C\c3cccc(F)c3)C(=O)O2)cc1	/	/	2.4%	3.01µM*	-0.1%	1.3%
CCOc1ccc(NC(=O)CCn2c(-c3ccc(F)cc3)cc(C(C)=O)c2C)cc1	/	/	/	3.7%	/	/
COc1ccc(OCc2cc(C(=O)N3CCN(CC(=O)N(C)C)CC3)no2)c(Cl)c1	/	/	-1.4%	-18.9%	6.0%	8.2%
CCOC(=O)c1cnn(-c2ccccn2)c1N	/	-11.7%	3.98µM*	21.3µM*	?	3.98µM*
O=C(COC(=O)/C=C/c1ccc(F)cc1)Nc1ccccc1-c1ccccc1	12.7%	1.7%	-0.1%	1.1%	1.1%	0.1%
COc1ccc(CCC(=O)Nc2ccc(-c3noc(-c4ccc(OC)c(OC)c4)n3)cc2)cc1	11.2µM*	0.2%	?	-0.3%	?	?
COC(=O)CNC(=O)c1cccc(-c2ccc(OC)cc2)c1	4.3%	-0.6%	7.7%	19µM*	4.2%	14.8%
COc1cccc2cc(C(=O)NCc3ccc(Cl)cc3)c(=N)oc12	/	/	-7.8%	?	-7.5%	-0.5%
C/C(=N\NC(=O)c1cc2ccccc2cc1O)c1ccc2c(c1)OCO2	14.6%	-9.1%	20.8%	9.53µM*	10.3%	25.0%
COc1ccccc1-c1cc(=O)c2cccc(OC)c2o1	22.9%	-2.6%	/	/	/	/
Clc1cc(Cl)cc(Nc2ncnc(-n3cccc3)n2)c1	/	/	22.8%	-3.8%	-1.3%	-6.1%
CCOC(=O)c1cc2c(ccc3ccccc32)oc1=O	/	-7.0%	-1.3%	?	4.6%	-4.6%
CCOc1ccc2cc(C#N)c(SCC(=O)N3CCC(C)CC3)nc2c1	3.6%	-0.3%	-0.6%	0.2%	0.6%	-3.9%
CN(C)c1ccc(N=Cc2cccn2C)cc1	/	/	16.4%	3.38µM*	14.6µM*	24.1%

Compound activity from PubChem BioAssay.
